A selection: hits, their analogues and other compounds. The true share with any hit is near 1.6%.
Wee1 degr inh: blocks degradation of human Wee1 kinase | AID 1321 | reporter increase, % at 5 µM | P30291 | 1.2% of 220,000 active | HeLa Luc-Wee1K328M stability, luciferase luminescence; 100% = proteasome inhibitor MG132 effect;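 active means activation above the mean of all tested compounds plus 3 SD, set per screening run, cut at about 8.8% in these data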;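 further: cells exposed to compound for 20 h before luminescence read; 0% = DMSO alone and 100% = MG132 at 30 µM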
Hsp70 activator: switches on Hsp70 transcription; activation, % at 10 µM; AID 1203; 0.04% of 200,000 active; HeLa Hsp70 promoter luciferase reporter, luminescence; scaled: vehicle 0, proteasome-inhibitor control 100%;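 active means activation above the mean across all tested compounds plus 3 SD, cutoff set per campaign, cut at about 5.5% in these data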;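 further: 100% = MG132 at 30 µM as the positive control and 0% = DMSO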
p97 ATPase inh: blocks human p97 ATPase activity; P55072; recombinant p97 ATPase, Kinase-Glo ATP luminescence, 3 h; inhibition, % at 8 µM; 0.42% of 220,000 active; in the data active means inhibition above about 15%;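 further: 0% = DMSO vehicle and 100% = wells lacking enzyme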
Target sequence (P55072 whole entry, looked up): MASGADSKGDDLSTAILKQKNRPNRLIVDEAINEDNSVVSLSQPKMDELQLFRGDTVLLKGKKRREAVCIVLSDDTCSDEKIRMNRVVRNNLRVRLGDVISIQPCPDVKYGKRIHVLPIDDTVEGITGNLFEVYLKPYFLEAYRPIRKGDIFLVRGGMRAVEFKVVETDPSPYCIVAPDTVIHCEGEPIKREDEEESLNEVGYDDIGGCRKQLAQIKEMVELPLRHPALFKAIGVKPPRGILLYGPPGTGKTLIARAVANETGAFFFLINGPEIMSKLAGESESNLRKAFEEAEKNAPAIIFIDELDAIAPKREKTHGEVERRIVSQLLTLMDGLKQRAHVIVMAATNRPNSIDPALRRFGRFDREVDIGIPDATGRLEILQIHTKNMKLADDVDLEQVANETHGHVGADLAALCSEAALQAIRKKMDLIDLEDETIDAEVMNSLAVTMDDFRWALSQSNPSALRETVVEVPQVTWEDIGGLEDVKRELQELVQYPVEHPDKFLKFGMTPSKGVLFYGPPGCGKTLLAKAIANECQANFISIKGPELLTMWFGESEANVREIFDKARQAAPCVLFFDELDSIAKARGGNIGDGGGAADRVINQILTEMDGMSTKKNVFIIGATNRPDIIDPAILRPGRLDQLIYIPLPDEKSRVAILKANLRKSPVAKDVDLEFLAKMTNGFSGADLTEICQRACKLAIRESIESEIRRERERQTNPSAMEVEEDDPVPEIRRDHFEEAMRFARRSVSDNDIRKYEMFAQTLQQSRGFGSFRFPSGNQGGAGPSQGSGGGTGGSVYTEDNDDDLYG
DTT redox prof: compounds producing H2O2 with reducing agent – biochemical, NIH compound library profiling, artefact control for MLSCN library redox annotation, primary screen; AID 878; 0.03% of 200,000 active; activation, % at 10 µM; DTT-dependent redox cycling H2O2, phenol red/HRP absorbance; 100% = 100 µM peroxide control, 0% = buffer;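 active means activation of at least 50% relative to the plate's high and low controls in the primary single-dose screen; inactive means activation below 50%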;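 further: compound incubated with DTT at 0.8 mM final as the reducing agent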
HSV replic up: HSV replication enhancement. HSV replication augmentation in cells, fold increase. maximum fold increase. 0.005% of 220,000 active. AID 1956; in the data active means maximum fold increase above about 1.5; tested in PC3 cells
* = called active by the depositor; i = inactive; / = no result shown; ! = a repeat was not active.

SMILES | Wee1 degr inh | Hsp70 activator | p97 ATPase inh | DTT redox prof | HSV replic up
Cc1sc(NC(=O)c2ccc(Cl)s2)c(C(N)=O)c1C | 9.6* | 1 | -3 | 2 | i
CC1=NN(c2ccc(F)cc2)C(=O)C1C(c1cccc(O)c1)c1c(C)[nH]n(-c2ccc(F)cc2)c1=O (configuration not stated) | 1 | 0 | 33* | 2 | i
O=C1CC(c2ccccc2)=NN1c1nc(-c2ccccc2)cs1 | 11* | 0 | 5 | 0 | i
COc1ccc(C2c3c(oc4ccccc4c3=O)C(=O)N2CC2CCCO2)cc1 (configuration not stated) | -1 | 0 | 1 | -1 | i
C=CCNC(=O)C(=O)NCC1CCCN1CC (configuration not stated) | 4 | 0 | 4 | 0 | i
c1ccc(CNc2nc(-c3cccs3)nc3ccccc23)cc1 | 1 | 0 | 5 | 1 | i
O=C(Nc1ccc2nc(-c3ccccn3)c(-c3ccccn3)nc2c1)N1CCOCC1 | -1 | 0 | 2 | 0 | i
CSCc1cc(N2CCOCC2)nc(-c2ccccc2)n1 | 1 | 0 | 4 | 0 | i
COCCCNC(=O)Cn1cnc2sc(C)c(S(=O)(=O)N3CCN(c4ncccn4)CC3)c2c1=O | 0 | 0 | 5 | -1 | i
Nc1nc(COc2ccc3ccccc3c2)cs1 | 9.0* | 0 | 2 | 2 | i
COC(=O)C(CC(C)C)NC(=O)/C=C/c1ccccc1Cl (configuration not stated) | 10* | 0 | 2 | 0 | i
COc1ccc(-c2csc(NC(=O)CN3C(=O)CCC3=O)n2)cc1 | -1 | 0 | 2 | -1 | i
CC(=O)Nc1nonc1C(=O)N1CCC(C)CC1 | 0 | 0 | -3 | 1 | i
CCCCNC(=O)c1cc2c(-c3ccc(Cl)cc3)nn(C)c2s1 | 0 | 0 | 1 | -1 | i
COc1ccc(/C=C2\CCCC3C2=NN(C(=O)CSc2n[nH]c(N)n2)C3c2ccc(OC)cc2)cc1 (configuration not stated) | 2 | 0 | 15* | 0 | i
Cc1ccc2cc(C#N)c(NCCNC(=O)C3CCC3)nc2c1C | 3 | 0 | 4 | 0 | i
COc1cccc(C2CC(c3ccc(Br)cc3)=NN2C(=O)c2ccncc2)c1OC (configuration not stated) | 9.0* | 0 | -2 | 0 | i
O=C1CSC(c2ccccn2)N1c1ccccc1F (configuration not stated) | 2 | 0 | 2 | -1 | i
COCCNC(=O)CSc1ccccc1C(=O)NCC1CCCCC1 | 0 | 0 | 1 | -1 | i
CCOC(=O)c1nnn(-c2ccc([N+](=O)[O-])cc2)c1C | 8.8* | 0 | 5 | 0 | i
Cc1cc(C)n(C(=O)c2cc3ccccc3c(=O)o2)n1 | 0 | 0 | 8 | 2 | i
Cc1cc(NC(=O)CCC(=O)N(CC(=O)NC2CCCC2)Cc2cccs2)no1 | 1 | 0 | 5 | 0 | i
O=C1C(c2c(O)[nH]c3ccccc23)=Nc2ccccc21 | 12* | 0 | 4 | / | i
CN(C)[C@@H]1C(=O)C(C(=O)NCN2CCCC2)=C(O)[C@@]2(O)C(=O)C3=C(O)c4c(O)cccc4[C@@](C)(O)C3CC12 (some centres not stated) | -3 | 0 | 23* | 1 | i
CN1C2CCC1CC(NC(=O)CSc1ccc(C(C)(C)C)cc1)C2 (configuration not stated) | 9.6* | / | -5 | / | i
SMILES | Wee1 degr inh | Hsp70 activator | p97 ATPase inh | DTT redox prof | HSV replic up
Cn1c(=O)oc2cc(S(=O)(=O)N3CCOCC3)ccc21 | 0 | 0 | 1 | 3 | i
CCc1ccc(-c2cc(C(=O)NN3CCOCC3)c3ccccc3n2)cc1 | 28* | 0 | 0 | 3 | i
CCOC(=O)CN1c2ccccc2NC(=O)CC1C (configuration not stated) | 14* | 0 | -8 | -1 | i
Cn1c(=O)c2c(nc(N3CCN(Cc4ccccc4)CC3)n2CCCc2ccccc2)n(C)c1=O | 10* | 0 | -13 | -1 | i
O=[N+]([O-])c1cccc(/C=C/c2ccncc2)c1 | -1 | / | 6 | / | i
CCCCCn1c(CN2CCCCC2CC)nc2c1c(=O)n(C)c(=O)n2C (configuration not stated) | 11* | 0 | 0 | -1 | i
CCCNC(=O)Nc1nc2ccccc2s1 | 9.2* | / | 3 | / | i
CN1C(=O)NC(NC(=O)C2CCCCC2)(C(F)(F)F)C1=O (configuration not stated) | -1 | 0 | 5 | 0 | i
O=C(O)CSCCOc1ccc(OCCSCC(=O)O)cc1 | 10* | 0 | 4 | 0 | i
CN(CC1CCOCC1)C(=O)CC1C(=O)NCCN1Cc1ccc(-c2ccccc2)cc1 (configuration not stated) | 9.1* | 0 | -2 | -1 | i
COc1ccc(CNC(=O)COC(=O)/C=C/c2ccc(Cl)cc2)cc1 | 2 | 0 | 2 | 0 | i
Cc1cc(C(=O)CCl)c(C)n1-c1ccon1 | -1 | 0 | 2 | -1 | i
COc1ccc(NS(=O)(=O)c2ccc(N3CCCC3)c(NC(=S)Nc3ccc(SC(F)F)cc3)c2)cc1 | 9.3* | 0 | 4 | 0 | i
COCCNc1ccc(S(=O)(=O)N2CCCC2)cn1 | -3 | 0 | 2 | 0 | i
CCOc1ccc(C(=O)CSCCC(=O)O)cc1 | 2 | 0 | 3 | 0 | i
CCn1cc(C(=O)NCCc2ccccc2)c(=O)c2cc(S(=O)(=O)N3CCCC3)ccc21 | 9.4* | 0 | -3 | 1 | /
O=C(c1ccc2snnc2c1)N1CCSCC1 | -3 | 1 | -1 | 0 | i
O=[N+]([O-])c1ccc(S(=O)(=O)N(CCCN2CCOCC2)Cc2cccs2)cc1 | 4 | 0 | -2 | 0 | i
CCOC(=O)c1[nH]c2ccc(Br)cc2c1NC(=O)CNC | -2 | 0 | 1 | 0 | i
Cc1[nH][nH]c(=O)c1C(c1c(C)[nH][nH]c1=O)c1cn(Cc2cccc3ccccc23)c2ccccc12 | 0 | 1 | 27* | -4 | i
CC(C)(C)CC(=O)Nc1ccccc1N1CCN(c2ccccc2)CC1 | 11* | 0 | -4 | -1 | i
O=C(Nc1ccc(C2SCCS2)cc1)c1ccccc1 | 10* | / | 2 | / | i
COc1cccc(OCc2nc3ccccc3[nH]2)c1 | 11* | 0 | -7 | 0 | i
COc1cc(NC(=O)COC(=O)/C=C/c2ccccc2Cl)cc(OC)c1 | 9.0* | 0 | 3 | 0 | i
Cc1ccccc1S(=O)(=O)Oc1ccccc1C(=O)Oc1ccccc1 | 0 | 0 | 2 | -5 | /
SMILES | Wee1 degr inh | Hsp70 activator | p97 ATPase inh | DTT redox prof | HSV replic up
COC(=O)c1cccc(NC(=O)CCc2ccccc2)c1 | 9.4* | 0 | 1 | 0 | i
CCOc1ccc(C(=O)N2CCN(c3ccccc3)CC2)cc1 | 0 | 0 | -8 | -1 | i
Cc1cc(C)cc(OC2CCCCC2NS(=O)(=O)c2ccccc2)c1 (configuration not stated) | 1 | 0 | -1 | 0 | i
Nc1cc(-c2ccccc2)ccc1O | 10*! | 0 | 10 | 1 | i
Cc1ccc(/C=N\NC(=O)Cn2nnc3ccccc32)o1 | -2 | 0 | 7 | 0 | i
CC(C)(C)c1ccc(OCCCC(=O)N2CCOCC2)cc1 | 3 | 0 | 2 | -1 | i

Source: PubChem BioAssay (several laboratories)
